Reference: PubChem BioAssay AID1259354 (Paczesny and Yang Labs, IUPUI and University of Michigan, 2018)
Values joined by “and” are separate entries in the source; they are usually repeats but may differ in a detail not shown here. Equal entries are not always repeated. About 1,800 (2.3%) of roughly 78,000 compounds were called active. Inconclusive results (about 27%) are left out. No stated cut-off is given here; in the data, active means inhibition above about 30%; inconclusive means mostly about 10% to 28%; inactive means weaker than that. For the sample, actives were picked, then their nearest neighbours and some compounds at random.

target: Interleukin-1 receptor-like 1 (Homo sapiens) (UniProt Q01638); assay: inhibitors of human ST2 (IL1RL1) binding to IL-33, primary screen, biochemical, AlphaLISA (AID 1259354); conditions: AlphaLISA ST2-Fc/biotin-IL-33 interaction, 1 h; at 17 µM, stronger effect = higher value
Sequence (Q01638 whole entry, looked up): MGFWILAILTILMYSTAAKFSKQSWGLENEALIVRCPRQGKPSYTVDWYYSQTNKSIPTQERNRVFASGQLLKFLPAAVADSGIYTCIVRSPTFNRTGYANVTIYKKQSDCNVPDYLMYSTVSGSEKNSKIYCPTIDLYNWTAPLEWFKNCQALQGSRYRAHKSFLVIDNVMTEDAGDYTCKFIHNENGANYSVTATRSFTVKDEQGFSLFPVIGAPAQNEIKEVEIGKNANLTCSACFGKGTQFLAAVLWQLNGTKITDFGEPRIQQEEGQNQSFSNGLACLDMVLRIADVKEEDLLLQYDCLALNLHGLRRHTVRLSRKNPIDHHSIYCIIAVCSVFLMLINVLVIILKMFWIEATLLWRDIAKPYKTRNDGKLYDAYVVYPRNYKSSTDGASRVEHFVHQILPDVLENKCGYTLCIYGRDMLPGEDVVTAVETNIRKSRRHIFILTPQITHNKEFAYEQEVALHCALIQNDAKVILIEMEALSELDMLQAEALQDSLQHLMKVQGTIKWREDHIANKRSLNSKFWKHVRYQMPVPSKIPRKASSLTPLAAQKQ

Compound | inhibition
CCC(C(=O)NCc1ccccc1Cl)c1ccccc1 (centres undefined) | inactive
CCCc1nc(CN(C)C(=O)c2c(O)cccc2O)no1 | inactive
O=C1CN(C(=O)c2nn(CCCc3ccccc3)c3c2CN(Cc2cccnc2)CC3)CCN1 | inactive
CCOc1ccc(S(=O)(=O)N=C2C=C(Nc3ccc(C)cc3)C(=O)c3ccccc32)cc1 | 91% (active)
N#CC1=C(N)OC2=C(C(=O)CC(c3ccccc3)C2)C1c1cccs1 (centres undefined) | inactive
COc1ccc(C(=O)NC(Nc2ccccc2Cl)C(Cl)(Cl)Cl)cc1 (centres undefined) | inactive
CCOc1ccc(C(=O)NC2CC(=O)N(c3ccc(OCC)cc3)C2)cc1 (centres undefined) | inactive
O=C(CCCc1ccccc1)NC1CCCCC1 | inactive
Fc1ccc(C=Nc2c(-c3ccco3)nc3ccccn23)cc1 | 49% (active)
CCOc1ccc(Br)c(/C=C2\C(=O)Nc3ccc(Br)cc32)c1 | 60% (active)
O=C(Nc1ccc2c(c1)OCO2)C1CCN(S(=O)(=O)c2ccc(F)cc2)CC1 | inactive
Cc1nc(CC(=O)NCCc2csc(-c3cccnc3)n2)cs1 | inactive
Cc1[nH]c2ccc(CNC(=O)[C@@H](O)Cc3ccccc3)cc2c1C | inactive
COc1ccc(-c2csc(=Nc3ccccc3)n2C)cc1 | 59% (active) and 52% (active)
Cc1c(F)cccc1NC(=O)C(C)Oc1ccc(Cl)cc1Cl (centres undefined) | inactive
COc1ccc(S(=O)(=O)Nc2c(C)n(C)n(-c3ccccc3)c2=O)cc1 | inactive
Cc1ccncc1C(=O)N1CCC(=O)N(CC2CC2)C(C(C)C)C1 (centres undefined) | inactive
O=C(c1ccccc1Cl)N1CCCCC1 | inactive
O=C1C(Nc2ccc(Br)cc2)=CC(=NS(=O)(=O)c2cccs2)c2ccccc21 | 79% (active)
CN1C(N)=NC(=O)/C1=C/c1cc(Br)c(O)c(Br)c1 | inactive
c1cc(-c2nc3ccncc3[nH]2)ccn1 | inactive
O=C(COc1cccc([N+](=O)[O-])c1)Nc1ccc(-c2nnc(-c3ccco3)o2)cc1 | 45% (active)
O=C(O)c1ccc(O)c(C=Nc2ccc3oc(-c4ccccc4)nc3c2)c1 | inactive
COc1ccc(OC)c(S(=O)(=O)NCCC(C)C)c1 | inactive
